Test results taken from PubChem BioAssay (NCATS).
Results filed as inconclusive are left out. Values without a mark were called inactive. Calls of active or inactive are those of the source. Calls follow the shape of the dose curve; as a rule, active = well fitted inhibition curve with a large enough effect; inconclusive = small, poorly fitted or top-dose-only effect; inactive = flat fitted curve, though single readings scatter.

Test system: NIH3T3
Assay: Cytotoxic Profiling of Annotated Libraries Using Quantitative High-Throughput Screening (AID 1296008); also: % is scaled to controls: 0 for no effect and ±100 for the full control effect
Conditions: Five cell lines viability, CellTiter-Glo ATP luminescence, 48-72 h; max response: stronger effect = lower value
Summary of the method: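 Compounds were pin-transferred onto cells and incubated 48 or 72 hr at 37 degree Celsius, 95% humidity. CellTiter-Glo was added, plates sat 10 min at room temperature, then ATP-coupled luminescence was imaged as the viability read-out.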
Also: nearly all actives have a fitted effect of over 60% in size.

Q: `C=C1C(=O)O[C@@H]2[C@H]1CC[C@H](C)[C@]1(CCC(=O)O1)C2(C)O` (some centres not stated) was tested. Which max response did it give?
A: The max response was -19.6%.

Q: For `CN1CCN(c2ccc(-c3cccc(CN4CCOCC4)c3)cc2NC(=O)c2c[nH]c(=O)cc2C(F)(F)F)CC1`, which max response is on record?
A: Its max response is -7.39%.

Q: How did the max response turn out when `CC(C)OC(=O)N1CCC(Oc2ncnc3c2cnn3-c2ccc(S(C)(=O)=O)cc2F)CC1` was run?
A: The max response was -1.21%.

Test system: HACAT
Assay: qHTS assay to identify novel small-molecules to repurpose for Merkel cell carcinoma treatment (AID 1296009)
Conditions: MCC and control cell lines, CellTiter-Glo viability, 72 h; at 44.8 µM (top of the series) unless noted
Summary of the method: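 Viability readout: ATP luminescence (CellTiter-Glo) after 72 hr drug exposure at 37 degree celsius. Dose-response format was 8 points for NPC and 11 points for MIPE; data normalized to in-plate controls.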

Q: With `COc1ccc(S(=O)(=O)Nc2cc(Cl)cc(Cl)c2OC)cc1N1CCNCC1` as the compound, how does the outcome read?
A: Its outcome is “inactive”.

Q: Which outcome does the source give for `CC(=O)O[C@H]1[C@@]2(O)C[C@H](C)[C@H](OC(=O)c3ccccc3)[C@@H]2[C@@H](OC(=O)CO)[C@]2(OC(C)=O)C[C@H]3C(=O)C(C)(C)C[C@@H]3[C@@]1(C)[C@H]2OC(C)=O` here?
A: The outcome was “inactive [at 17.4 µM]”.

Q: For `COc1ccc2cc(-c3cc(-c4cc(Cl)cc(Cl)c4)nn3C(C)c3ccc(C(=O)NCCC(=O)O)cc3)ccc2c1` (configuration not stated), which outcome is on record?
A: The outcome was “inactive”.

Q: How did the outcome turn out when `CCCCC1CCC(c2nc(-c3ccncc3)no2)CC1` (configuration not stated) was run?
A: The outcome was “inactive”.

Q: With `CC(C)CCCCC(=O)N[C@@H](CO)C(=O)N[C@@H](CC(C)C)C(=O)[C@@]1(CO)CO1` as the compound, how does the outcome read?
A: The outcome was “inactive”.

Q: For `COc1ccc(NC(=O)c2ccc(-c3ccc(C(=N)N)cc3C)cc2)cc1N1CCN(C)CC1`, which outcome is on record?
A: Its outcome is “inactive”.

Q: With `CC(C)(Cc1nc(-c2ccc(O)cn2)no1)C(=O)NC1=C(C(=O)O)CCCC1` as the compound, how does the outcome read?
A: The outcome was “inactive”.

Q: `CCCN(CCc1ccsc1)C1CCc2c(O)cccc2C1` (configuration not stated) was tested. Which outcome did it give?
A: The outcome was “inactive”.

Q: For `CCn1c(=O)n([C@H]2CCCN(c3nccc(-c4cc5ccccc5o4)n3)C2)c2ccccc21`, which outcome is on record?
A: Its outcome is “inactive”.

Q: How did the outcome turn out when `CC(=O)OC1CC(C)(C(=O)O)CC2C3=CC(=O)C4C5(C)CCC(OC6OC(C(=O)O)C(O)C(O)C6OC6OC(C(=O)O)C(O)C(O)C6O)C(C)(C)C5CCC4(C)C3(C)CCC12C` (configuration not stated) was run?
A: Its outcome is “inactive [at 9.27 µM]”.

Q: With `COC1=CC(=O)C=C(C)C12Oc1c(Cl)c(OC)cc(OC)c1C2=O` (configuration not stated) as the compound, how does the outcome read?
A: Its outcome is “inactive”.

Q: Which outcome does the source give for `O=C(Nc1ccn(Cc2ccc(O)cc2C(F)(F)F)n1)c1c(F)cccc1F` here?
A: Its outcome is “inactive”.

Q: With `Cc1cccc(N2CCN(C(=O)c3cc(S(=O)(=O)N(C)C)ccc3N3CCCC3)CC2)c1C` as the compound, how does the outcome read?
A: The outcome was “inactive”.

Q: With `COC(=O)c1ccnc(-c2cc(C(=O)Nc3ccc(C4(N)CC4)cc3)ccn2)c1` as the compound, how does the outcome read?
A: The outcome was “inactive”.

Q: Which outcome does the source give for `COc1ccc(CCO[C@@H]2O[C@H](CO[C@H]3OC[C@](O)(CO)[C@H]3O)[C@@H](OC(=O)/C=C/c3ccc(O)c(O)c3)[C@H](O[C@@H]3O[C@@H](C)[C@H](O)[C@@H](O)[C@H]3O)[C@H]2O)cc1OC` here?
A: Its outcome is “inactive [at 17.4 µM]”.

Q: How did the outcome turn out when `CC(C)(C)c1ccc(C(=O)Nc2cn3cc(-n4ccnc4)ccc3n2)cc1` was run?
A: The outcome was “inactive”.

Q: How did the outcome turn out when `C[C@@H](NC(=O)C(=O)c1c[nH]c2ccc([N+](=O)[O-])cc12)c1ccccc1` was run?
A: Its outcome is “inactive”.

Q: For `COc1ccc(NC(=O)c2ccc(-c3ccc(-c4nnc(C)o4)cc3C)cc2)cc1N1CCN(C)CC1`, which outcome is on record?
A: The outcome was “inactive; activator”.

Q: `C=C1C(=O)OC2CC(C)C(CCC(C)O)=CCC12` (configuration not stated) was tested. Which outcome did it give?
A: Its outcome is “inactive”.

Q: With `CC(C)Nc1nc(Nc2ccccc2)nc(-c2ccccc2)n1` as the compound, how does the outcome read?
A: Its outcome is “inactive”.

Q: For `O=C(NCCCNc1nc(Nc2cccc(CN3CCOCC3)c2)ncc1C1CC1)C1CCC1`, which outcome is on record?
A: Its outcome is “inactive”.

Q: With `Cc1cc2c(N3CCCC3)nc(N3CCCC3)nc2n1C` as the compound, how does the outcome read?
A: Its outcome is “inactive”.

Q: `Cc1cc(OCCCS(C)(=O)=O)cc(C)c1-c1cccc(COc2ccc(C3=CC(=O)NS3=O)cc2)c1` (configuration not stated) was tested. Which outcome did it give?
A: Its outcome is “inactive”.

Q: With `O=C(c1cc(Cc2n[nH]c(=O)c3ccccc23)ccc1F)N1CCCNCC1` as the compound, how does the outcome read?
A: Its outcome is “inactive”.

Q: With `CCNC1(C(N)=O)CCN(c2ncnc3c2nc(-c2ccccc2Cl)n3-c2ccc(Cl)cc2)CC1` as the compound, how does the outcome read?
A: Its outcome is “inactive”.

Q: Which outcome does the source give for `CCCOc1ccc(S(=O)(=O)N2CCN(CCO)CC2)cc1-c1nc2c(CCC)cn(CC)c2c(=O)[nH]1` here?
A: The outcome was “inactive”.

Q: For `CN1CCN(C2=Nc3ccccc3Nc3ccc(OS(=O)(=O)C(F)(F)F)cc32)CC1`, which outcome is on record?
A: Its outcome is “inactive”.

Q: `CCOc1ccc(CCNC(=O)c2cc3sc(Cl)cc3n2C)cc1OCC` was tested. Which outcome did it give?
A: Its outcome is “inactive”.

Q: For `NS(=O)(=O)c1ccc(NC(=O)Nc2ccc(F)cc2)cc1`, which outcome is on record?
A: The outcome was “inactive”.

Q: With `O=C(Nc1cccnc1)c1cc(-c2ccnc(F)c2)ccc1OCc1ccccc1` as the compound, how does the outcome read?
A: The outcome was “inactive”.

Q: `Cc1cc(C)c(-n2cc(C)c3c(Cl)nc(C)nc32)c(C)c1` was tested. Which outcome did it give?
A: The outcome was “inactive”.

Q: `Cc1cc(C)c(S(=O)(=O)n2cc(C)cc2C)c(C)c1` was tested. Which outcome did it give?
A: The outcome was “inactive”.

Q: Which outcome does the source give for `O=C(c1ccc(OC(F)F)c(C#Cc2ccccn2)c1)N1Cc2cccnc2C1` here?
A: Its outcome is “inactive”.

Q: Which outcome does the source give for `CC1=C(C(=O)Nc2cc(Cl)ccc2Cl)C(c2ccco2)C2=C(CCCC2=O)N1` (configuration not stated) here?
A: Its outcome is “inactive”.

Q: Which outcome does the source give for `COc1ccc2c(NC(=O)Nc3cccc(C(F)(F)F)n3)ccnc2c1` here?
A: Its outcome is “inactive”.

Q: `CC[C@H](C)/C=C(C)/C=C/C1=CC2=CC(=O)[C@]3(C)OC(=O)[C@@H](C(C)=O)[C@@H]3C2=CO1` was tested. Which outcome did it give?
A: Its outcome is “inactive”.

Q: For `C=C1C(=O)O[C@@H]2[C@H]1CC[C@H](C)[C@]1(CCC(=O)O1)C2(C)O` (some centres not stated), which outcome is on record?
A: Its outcome is “inactive”.

Q: With `CN1CCN(c2ccc(-c3cccc(CN4CCOCC4)c3)cc2NC(=O)c2c[nH]c(=O)cc2C(F)(F)F)CC1` as the compound, how does the outcome read?
A: Its outcome is “inactive”.

Q: `CC(C)OC(=O)N1CCC(Oc2ncnc3c2cnn3-c2ccc(S(C)(=O)=O)cc2F)CC1` was tested. Which outcome did it give?
A: Its outcome is “inactive”.
